According to PubChem BioAssay AID686978 (National Center for Advancing Translational Sciences (NCATS), 2013):
Hit rate of the full screen: of about 420,000 compounds, about 64,000 (15%) were called active. Inconclusive results (about 27%) are left out. A selection follows. A number with no mark means an inactive call. Calls follow the shape of the dose curve; as a rule, active = well fitted inhibition curve with a large enough effect; inconclusive = small, poorly fitted or top-dose-only effect; inactive = flat fitted curve, though single readings scatter.

Test: qHTS for Inhibitors of human tyrosyl-DNA phosphodiesterase 1 (TDP1): qHTS in cells in absence of CPT; also: nearly all actives have a fitted effect of over 55% in size
Conditions: DT40 Tdp1-/- hTDP1 cells, no CPT, ATP luminescence, 48 h; activity change, negative = growth inhibition: at 46.2 µM (top of the series)
From the text: Human tyrosyl-DNA phosphodiesterase 1 (TDP1) is a novel repair gene, and we propose to use it as a new target for anticancer drug development. TDP1 is not an essential protein, but under treatment with topoisomerase I poison (camptothecin: CPT), TDP1 works as a critical factor for cell survival. To directly identify novel TDP1 inhibitors active in a cellular environment, we have knocked-out the Tdp1 gene in chicken DT40 cells (Tdp1-/-) and generated a complemented counterpart cells that contains a stable transfection of the human TDP1 gene (Tdp1-/-;hTDP1 cells). For the primary screen, Tdp1-/-;hTDP1 cells will be exposed to small molecules in the presence or absence of CPT, and their growth kinetics will be evaluated after 48 hours by measuring ATP activity. […] The hit compounds will then be evaluated in the presence or absence of CPT using Tdp1-/- cells. […] In tertiary assays, biochemical gel-based assays will be used to assess whether the hit compounds specifically target TDP1.
To this end, we have screened this cell line against the MLSMR in two primary screens. In one screen we add CPT and in the other we screen in the absence of CPT; this AID represents the screen where CPT was absent.
NIH Chemical Genomics Center [NCGC]
NIH Molecular Libraries Probe Centers Network [MLPCN]
Assay Submitter (PI): Yves Pommier, NCI
DT40-hTDP1 cells without 20 nM Camptothecin (add 20 microL of DMSO in 1 L of cell culture medium) were dispensed at 400 cells/5microL/well in tissue culture treated 1536-well white wall/solid bottom assay plates (Greiner Bio-One North America, NC, U.S.A.) using a Multidrop Combi 8 channel dispenser (Thermo Fisher, Waltham, MA, USA). 23 nL compounds and controls were transferred using the pin tool (Kalypsys, San Diego, CA, USA) to the assay plates. The assay plates were then incubated at 37 masculineC for a minimum 48 hr. Three microL of Cell Titer Glo solution was added to the plates and incubated at RT in dark for 30 min. Luminescence was read using ViewLux (Perkin Elmer) with 1 sec exposure slow speed, high gain and 2x binning.
% is scaled to controls: 0 for no effect and ±100 for the full control effect; potency is read from the fitted curve at half-maximal effect.

Row | Compound | activity change, negative = growth inhibition | Potency
1 | CC1CN(c2nc(Nc3ccccc3)nc(N)c2[N+](=O)[O-])CC(C)O1 (stereo not given) | – | 14.6 µM (active)
2 | O=C(NCCc1ccc(Cl)cc1)C1CC(=O)N(C2CCCCC2)C1 (stereo not given) | -11.3% | –
3 | CN1CCN(c2cc(=O)n(-c3ccc(Cl)cc3)c(=O)[nH]2)CC1 | 8.74% | –
4 | C=CCn1cnc2scc(-c3ccccc3)c2c1=O | -17.8% | –
5 | Cc1ccc(S(=O)(=O)N2CCC(N3CCCCCC3)CC2)cc1 | -12.8% | –
6 | COc1ccccc1C1SCCN1C(=O)c1ccc([N+](=O)[O-])cc1 (stereo not given) | 4.74% | –
7 | CCOc1c2ccc(C(=O)NCc3ccc4c(c3)OCO4)cc2nn1C | -0.712% | –
8 | CCOc1ccc(OCC)c(NC(=O)CN(c2ccc(C)cc2)S(=O)(=O)c2c(C)n[nH]c2C)c1 | – | 29.1 µM (active)
9 | c1ccc(Cc2c(-c3ccco3)nc3c4ccccc4ccn23)cc1 | – | 20.6 µM (active)
10 | CCOc1cc(/C=N/NC(=O)OC)ccc1OCCSc1ccc(Cl)cc1 | -27.1% | –
11 | COC(=O)CSc1snnc1-c1ccc(Cl)c(Cl)c1 | 1.97% | –
12 | COc1cc(CCC(=O)Nc2ccncc2Cl)cc(OC)c1OC | -14.5% | –
13 | CCC(=O)Nc1ccc2nc(C)n(Cc3ccccc3Cl)c(=O)c2c1 | -24.9% | –
14 | O=C1[C@H]2[C@@H](c3ccc(C(F)(F)F)cc3)N[C@]3(CCCN(Cc4ccc(Cl)cc4)C3=O)[C@H]2C(=O)N1Cc1ccccc1 | – | 20.6 µM (active)
15 | CCCNC(=O)COc1coc(CN2CCN(Cc3ccccc3)CC2)cc1=O | 11.7% | –
16 | CC1O[C@@H](Oc2c(-c3ccc(O)c(O)c3)oc3cc(O)cc(O)c3c2=O)C(O)C(O)C1O (stereo not given in full) | -21.7% | –
17 | O=C(O)c1cc(S(=O)(=O)N2CCCCCC2)c(Cl)cc1Cl | -12.2% | –
18 | NC(=O)c1ccc(N2CCCC2)nc1 | -8.99% | –

Row | Compound | activity change, negative = growth inhibition | Potency
19 | Cc1ccc(C)c(NC(=O)COC(=O)CSc2ccccc2)c1 | -10.1% | –
20 | CSc1nnc(C2CCCN(CC(=O)Nc3ccccc3N3CCOCC3)C2)n1C(C)C (stereo not given) | -22% | –
21 | C=CCOc1ccccc1/C=N/NC(=O)Cc1ccccc1 | -6.16% | –
22 | COc1cccc(OC)c1C(=O)Nc1ccc(N2CCCCC2)cc1 | -2.14% | –
23 | Cc1cc(C)cc(NC(=O)CSc2nc3nccnc3c(=O)n2CCc2c[nH]c3ccccc23)c1 | – | 7.31 µM (active)
24 | Cc1cc(C(=O)COC(=O)CCCN2C(=O)c3ccccc3C2=O)c(C)n1C | -6.94% | –
25 | CCNC(=S)NNC(=O)C1CCN(Cc2ccccc2)CC1 | -8.75% | –
26 | CNC(=S)NNC(=O)c1ccc(N(C)C)cc1 | 16.8% | –
27 | CC(C)Cn1c(CCC(=O)O)ccc1-c1cccs1 | -11.6% | –
28 | CSCCC(NC(=O)c1ccc(Cl)cc1Cl)C(=O)NNC(=O)c1csc(N2CCOCC2)n1 (stereo not given) | 15.3% | –
29 | O=S(=O)(c1cccc(Cn2nnc(-c3ccc(F)cc3)n2)c1)N1CCOCC1 | – | 20.6 µM (active)
30 | O=C(O)C(=Cc1ccccc1[N+](=O)[O-])c1ccccc1 | -12.4% | –
31 | Clc1ccc(CSc2nnc([C@@H]3CCCN3)o2)cc1 | -17% | –
32 | CCOC(=O)C1CCN(C(=O)C2(NC(=O)Nc3cccc(F)c3)CCCCC2)CC1 | -24.2% | –
33 | CSc1ccccc1OCc1cc(C(=O)N(C)CCc2c(C)n[nH]c2C)no1 | -25.5% | –
34 | O=C(Cn1nc([N+](=O)[O-])nc1Br)NC1CCCCC1 | -0.17% | –
35 | C#CCOCCOCCOCCNc1nc(N2CCN(C(=O)C([C@@H](C)O)n3cc([C@@H](N)CCCCN)nn3)CC2)nc(N2CCN(C(=O)[C@H](CCCCN)n3cc(CN)nn3)CC2)n1 (stereo not given in full) | -15% | –
